FLuc inh = qHTS Assay for Inhibitors of Firefly Luciferase; Luciferin 4-monooxygenase (Photinus pyralis), P08659; 72,000 compounds, 2.2% hits; purified firefly luciferase, luminescence, 8 min; Potency, µM (series often up to 57.1 µM), most hits filed as inhibitors; AID 411, 2009; note: nearly all actives have a fitted effect of over 40% in size
Target sequence (P08659 whole entry, looked up): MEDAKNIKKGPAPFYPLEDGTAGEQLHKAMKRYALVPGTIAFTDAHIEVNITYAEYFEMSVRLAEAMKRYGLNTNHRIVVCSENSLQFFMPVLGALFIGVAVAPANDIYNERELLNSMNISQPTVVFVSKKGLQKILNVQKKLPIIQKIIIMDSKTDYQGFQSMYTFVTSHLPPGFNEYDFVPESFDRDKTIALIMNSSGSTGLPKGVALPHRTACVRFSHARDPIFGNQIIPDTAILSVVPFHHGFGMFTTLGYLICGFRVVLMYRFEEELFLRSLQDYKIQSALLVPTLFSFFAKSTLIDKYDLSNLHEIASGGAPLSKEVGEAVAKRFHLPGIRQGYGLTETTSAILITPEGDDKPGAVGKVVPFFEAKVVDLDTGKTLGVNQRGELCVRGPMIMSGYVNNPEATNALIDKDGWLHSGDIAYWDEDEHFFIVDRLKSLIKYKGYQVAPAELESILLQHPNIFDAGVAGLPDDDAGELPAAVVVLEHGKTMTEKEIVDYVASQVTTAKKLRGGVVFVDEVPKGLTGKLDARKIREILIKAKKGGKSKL
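Inhibition of light generation by firefly luciferase from ATP and luciferin was profiled with concentration-response curves per sample, ATP held at 10 uM within the enzyme's linear range. Plates were read by luminescence after an 8-minute ambient incubation.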
p53ts 39C tox = qHTS Screen for Compounds that Selectively Target Cancer Cells with p53 Mutations: Cytotoxicity of p53ts Cells at the Nonpermissive Temperature; 130,000 compounds, 1.5% hits; Potency, µM (series often up to 46.1 µM), hits mostly cytotoxic; H1299-p53A138V viability at 39C, ATP luminescence, 24 h; note: nearly all actives have a fitted effect of over 55% in size
p53ts 32C kill = qHTS Screen for Compounds that Selectively Target Cancer Cells with p53 Mutations: Cytotoxicity of p53ts Cells at the Permissive Temperature. H1299-p53A138V at 32C, ATP luminescence viability, 24 h. Potency, µM (highest dose often 46.1 µM), most hits filed as cytotoxic. 130,000 compounds, 0.93% hits. AID 924, 2007; note: nearly all actives have a fitted effect of over 55% in size
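H1299-p53 A138V cells (temperature-sensitive p53) exposed 24 h to up to 46 uM compound at 32C, where p53 is wild-type in conformation. Viability read as ATP luminescence and normalised to DMSO and 100 uM tamoxifen. AC50 fitted with the Hill equation.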
Large screens that a line does not name were inactive. Hits are enriched below; roughly 2.6% of the tested compounds scored in any of these assays. Calls come from the whole dose curve; as a rule, active = well fitted curve in the direction sought with a large enough effect; inconclusive = small, poorly fitted or top-dose-only effect, or another doubt; inactive = no such curve, though single readings can be large; an effect the other way counts as inactive or inconclusive.

COc1ccc(Cl)c(Cn2c(NCCN)nc3c2c(=O)n(C)c(=O)n3C)c1	none (no result: FLuc inh)
COC(=O)c1ccc(Nc2nc(-c3ccc(C)cc3)nc3ccccc23)cc1	p53ts 39C tox 13µM, p53ts 32C kill inconclusive (no result: FLuc inh)
COc1ccc(Cn2c(C3CC3)nc3ccc(NC(=O)C4CC4)cc3c2=O)cc1	FLuc inh 16µM, p53ts 39C tox inconclusive
O=c1c2c(nc3c(-c4cccc5ccccc45)c[nH]n13)CCC2	p53ts 32C kill inconclusive
O=C(CSc1ncnc2sc3c(c12)CCCC3)c1ccccc1	none (no result: FLuc inh)
O=C(Nc1cccc(Br)c1)c1cc2ccccc2o1	FLuc inh 7.94µM, p53ts 39C tox inconclusive, p53ts 32C kill inconclusive
O=C(Cn1c(-c2cccs2)cc2ccccc21)NCCCN1CCN(c2ccccc2F)CC1	none (no result: FLuc inh, p53ts 39C tox)
COCCCNC(=O)C1CCCN(c2nn3cc(-c4ccc(C)cc4)nc3s2)C1 (centres undefined)	none (no result: FLuc inh, p53ts 39C tox)
CCn1cnc2cc(NCc3ccncc3)ccc21	none
CN(c1nnc(NC(=O)Nc2ccc(Br)cc2)s1)C1CCCCC1	none (no result: FLuc inh)
COc1cc2oc(-c3ccccc3)cc(=O)c2cc1OC	none
Cc1ccc(O)c(NC(=O)c2cc(-c3ccccc3O)no2)c1	none (no result: FLuc inh)
O=C(Nc1ccc(N2CCN(C(=O)c3ccccc3)CC2)cc1)c1ccc(Br)o1	none
COc1ccccc1NC(=O)CSc1nnc(-c2ccccn2)n1Cc1ccco1	none
Cc1ccc(CSc2ccc(-c3cccs3)nn2)cc1	none (no result: FLuc inh)
COc1ccc(CC(=O)Nc2sc3c(c2C(=O)Nc2cccc(C)c2)CCCCC3)cc1	p53ts 39C tox 10µM (no result: FLuc inh)
CSc1ncnc2nc[nH]c12	none
Cc1nn(CC(=O)N2CCCCC2)c(=O)c2cc3occc3n12	none (no result: FLuc inh)
O=C(CSc1nc2ccccc2o1)Nc1nc2ccccc2s1	none
CCc1ccccc1N(C)C(=O)c1nn(C)c2c1CSc1ccccc1-2	none (no result: FLuc inh)
CCc1cccc(NC(=O)Nc2cccs2)c1	FLuc inh 15.8µM
COc1ccc2c(c1)Cc1sc(NC(=O)c3cccc(Cl)c3)nc1-2	p53ts 39C tox 25µM, p53ts 32C kill inconclusive (no result: FLuc inh)
Cn1ccc2cc(S(=O)(=O)N3CCCC(C(=O)NCc4ccccc4)C3)ccc21 (centres undefined)	none (no result: FLuc inh)
CCn1c(=O)c2cc(C(=O)N(C)c3cc(C)ccc3C)sc2c2ccccc21	none (no result: FLuc inh)
c1csc(-c2nc3ccccc3[nH]2)c1	FLuc inh inconclusive
COc1ccc(S(=O)(=O)n2c(CCN3CCOCC3)nc3ccccc32)cc1	none
COc1ccc(C2c3c(-c4ccccc4O)n[nH]c3C(=O)N2CCc2ccccc2)cc1 (centres undefined)	p53ts 39C tox inconclusive (no result: FLuc inh)
O=C(c1cc2ncc(Br)cn2n1)N1CCN(C(=O)c2ccco2)CC1	none
N=c1c(C(=O)NCC2CCCO2)cc2c(=O)n3ccccc3nc2n1CCCO (centres undefined)	none (no result: FLuc inh)
CC(C)(C)C1CCc2c(sc(NC(=O)c3ccco3)c2C(=O)Nc2ccccc2Cl)C1 (centres undefined)	none (no result: FLuc inh)
CCOC(=O)c1[nH]c(C)c(CCC(=O)Nc2ccc(N(CC)CC)cc2C)c1C	none (no result: FLuc inh)
NCCCCCCNS(=O)(=O)c1cccc2c(Cl)cccc12	p53ts 39C tox 32µM
COc1ccc(CNC(=O)CCc2c(C)nn(-c3ccc(N4CCCCC4)nn3)c2C)c(OC)c1	none (no result: FLuc inh)
O=C(CSC1=NCCN1)Nc1ccccc1	none
CCC(=O)Nc1nc2cc(OC)ccc2s1	FLuc inh inconclusive
Cc1ccc(C)c(Cn2nnc(C(=O)NCc3ccccc3)c2N)c1	none (no result: FLuc inh)
COc1ccc(C2C3=C(N=C4SCC(=O)N42)c2ccccc2CC3)cc1 (centres undefined)	FLuc inh 25µM
CCCn1cnc2cc(NCc3ccccn3)ccc21	FLuc inh 16µM, p53ts 39C tox inconclusive, p53ts 32C kill inconclusive
CC1(C)CC(=O)C2=C(C1)OC1=C(C(=O)CC(C)(C)C1)C2c1ccc(O)cc1O	p53ts 32C kill 25µM
O=C(CSc1c2c(nc3cc(Cl)ccc13)CCCC2)N1CCN(c2ccccc2)CC1	p53ts 39C tox 25µM, p53ts 32C kill inconclusive (no result: FLuc inh)
COCCCn1c(SCC(=O)OC2CCCCC2)nnc1-c1ccco1	FLuc inh 25µM, p53ts 32C kill inconclusive
Cc1ccc2c(=O)cc(C(=O)NCc3ccccc3)oc2c1	none (no result: FLuc inh)
COc1ccc(OC)cc1	none (no result: FLuc inh)
CCc1ccc(C2CC(=O)NC(NC(=O)c3ccc(C(C)(C)C)cc3)=N2)cc1 (centres undefined)	none (no result: FLuc inh)
COc1ccc(CC(=O)Nc2cc(-c3nc4cccnc4s3)ccc2C)cc1	p53ts 39C tox 13µM, p53ts 32C kill inconclusive (no result: FLuc inh)
COc1ccc(OC)c(CNC(=O)c2nn(-c3ccc(OC)c(Cl)c3)c(=O)c3c2c2ccccc2n3C)c1	none (no result: FLuc inh)
COc1cccc(C2CC(=O)Nc3c2c(=O)n(C)c2nc4ccccc4n32)c1 (centres undefined)	none (no result: FLuc inh)
Cc1cccc(NC(=O)c2cc3ccccc3o2)c1	FLuc inh 12.6µM, p53ts 39C tox 10µM, p53ts 32C kill 12.6µM
CC1=C(C(=O)Nc2ccccc2Cl)C(c2cccc(O)c2)n2ncnc2N1 (centres undefined)	none (no result: FLuc inh)
Cc1ccc(C(=O)Nc2ccc(O)c(C(=O)O)c2)o1	none
CCOc1ccc2nc(NC(=O)c3nc(SC)ncc3Cl)sc2c1	none (no result: FLuc inh)
CCOc1ccc(C(=O)Nc2cc(C)on2)cc1	FLuc inh 10µM, p53ts 39C tox 3.2µM, p53ts 32C kill 2.5µM
CCC(C)NC(=O)c1cn(CC)c2ccc(S(=O)(=O)N3CCc4ccccc4C3)cc2c1=O (centres undefined)	none (no result: FLuc inh)
CC(=O)c1cccc(NC(=O)c2cc(C(C)C)on2)c1	FLuc inh 16µM, p53ts 39C tox inconclusive, p53ts 32C kill inconclusive
COc1ccc(-c2cc(O)cc(O)c2)cc1	FLuc inh 16µM, p53ts 39C tox inconclusive, p53ts 32C kill inconclusive
Cn1c(-n2cccc2)c(-c2c(-c3ccccc3)[nH]c3c2c(=O)[nH]c(=O)n3C)c(=O)[nH]c1=O	none (no result: FLuc inh)
Cc1cccc2nc(=S)n(C(=O)c3ccco3)n12	FLuc inh 2µM
COc1ccc(/C=N/n2cnnc2SCCO)cc1OC	none (no result: FLuc inh)
COc1cc(C)nc(Nc2nc(C)c(C(C)=O)s2)n1	none (no result: p53ts 39C tox, p53ts 32C kill)
O=C(c1ccncc1)N1CCN(C(=O)c2cccc3ccccc23)CC1	none
CC1CCn2c(nc3cc(C(=O)NCCc4ccc(Cl)cc4)ccc32)C1 (centres undefined)	none (no result: FLuc inh)
Cc1oc2ccc(O)c(CN3CCCCCC3)c2c1C(=O)Nc1cccc(C(F)(F)F)c1	p53ts 39C tox 15.8µM (no result: FLuc inh)
CN(C)c1ccc(N=Nc2cccc3ccoc23)cc1	FLuc inh 4µM
Clc1cccc(-n2ncc3c(Nc4ccc5c(c4)OCCO5)ncnc32)c1	p53ts 39C tox inconclusive (no result: FLuc inh)
O=C1c2ccccc2C(=O)N1Cc1ccco1	none
Cc1cc(NC(=O)c2ccc(Cl)cc2)no1	FLuc inh inconclusive, p53ts 39C tox 7.9µM, p53ts 32C kill 7.9µM
CN(Cc1ccccc1)c1ncnc2c1cnn2-c1ccccc1	FLuc inh 13µM, p53ts 39C tox inconclusive, p53ts 32C kill inconclusive
CC(C)c1ccc(C2c3c(-c4ccccc4O)n[nH]c3C(=O)N2CCc2ccccc2)cc1 (centres undefined)	p53ts 39C tox 25.1µM (no result: FLuc inh)

Screening data (PubChem BioAssay)
